Shown are actives, neighbours in structure and some others; about 14% of the full set was active somewhere.
Pf growth 48h = inhibits P. falciparum growth in the first generation, 48 h; P. falciparum luciferase growth in erythrocytes, 48 h; Potency, µM (top dose mostly 28.7 µM), for inactives: at the highest dose activity change, negative = inhibition, most hits filed as inhibitors; hit rate 5.9% among 310,000; further: potency means the concentration at half of the fitted maximal effect
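Luminescence readout; reporter = integrated firefly luciferase in P. falciparum. RBC culture at 2% hematocrit, 0.1% parasitemia final, 37 C/5% CO2; decreased signal taken as growth inhibition.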
Sm TGR block = blocks Schistosoma mansoni thioredoxin glutathione reductase; Q962Y6; purified TGR, DTNB reduction, TNB absorbance 405 nm; hit rate 3% among 360,000; Potency, µM (titrated, usually from 114 µM), for the others: top-dose activity change, negative = inhibition, hits mostly inhibitors; further: potency means the concentration at half of the fitted maximal effect; nearly all actives have a fitted effect of over 60% in size
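First, TGR (20 nM dispensed) and NADPH were mixed with compound. Second, a 15 min room-temperature incubation followed. Third, further NADPH and then DTNB were added to start the reaction. Finally, TNB absorbance was monitored kinetically.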
HCMV inh = inhibitors of human cytomegalovirus. activity change, negative = inhibition, % at 57.5 µM. AID 1259415. HFF cells, HCMV-luciferase reporter, 72 h; stronger effect = lower value. hit rate 4.5% among 410,000; in the data active means activity change below about -60%; inconclusive means no clear call, values can overlap the other calls; inactive means above about -39%
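Screen run at 2 compound doses on HFFs infected with reporter HCMV, MOI 1 PFU/cell. Luciferase activity from cell lysates at 72 h post infection gave inhibition relative to buffer-only and Salinomycin wells.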
FBPA Giardia inh = inhibitors of Giardia lamblia fructose-1,6-bisphosphate aldolase; A8B2U2; purified Giardia FBPA; Potency, µM (top dose mostly 59.6 µM), without a hit: at the highest dose activity, negative = inhibition, most hits filed as inhibitors; hit rate 0.71% among 290,000; AID 2451; further: potency means the concentration at half of the fitted maximal effect; nearly all actives have a fitted effect of over 55% in size
Target sequence (A8B2U2 whole entry, looked up): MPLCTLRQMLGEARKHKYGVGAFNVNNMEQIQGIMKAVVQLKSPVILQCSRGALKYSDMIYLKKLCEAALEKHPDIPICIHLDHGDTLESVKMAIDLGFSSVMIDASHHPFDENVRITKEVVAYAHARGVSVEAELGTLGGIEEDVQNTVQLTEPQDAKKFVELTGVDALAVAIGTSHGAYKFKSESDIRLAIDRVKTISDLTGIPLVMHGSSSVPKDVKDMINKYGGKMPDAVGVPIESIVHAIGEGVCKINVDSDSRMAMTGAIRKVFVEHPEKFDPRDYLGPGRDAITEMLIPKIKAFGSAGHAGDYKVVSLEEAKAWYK
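Giardia FBPA (40 nM reagent) was preincubated 10 min at RT with compound (up to 57.5 uM final), then substrate plus GAPDH/TPI/NAD/arsenate coupling system with diaphorase/resazurin was added; resorufin fluorescence (525/598 nm) was read after 20 min.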
Pf growth 96h = inhibits malaria parasite growth, 96 h; P. falciparum luciferase reporter growth, 96 h; Potency, µM (doses to about 28.7 µM), for the others: at the top dose activity change, negative = inhibition, hits mostly inhibitors; AID 504834; hit rate 6.9% among 320,000; further: potency means the concentration at half of the fitted maximal effect
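Cell-based qHTS: luciferase-tagged P. falciparum in erythrocytes (2% hematocrit, 0.05% parasitemia final) incubated with compounds for 96 hours, 37 C, 5% CO2; luciferase detection reagent then added and luminescence measured.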
* marks the source's active call; other numbers are inactive results; u = inconclusive; x = no result given; ! = not confirmed by another sample; [ ] = another dose, or the depositor's remark. Unless noted, the call rests on the fitted dose curve; in most records, active means well fitted curve in the direction sought with a large enough effect; inconclusive means small, poorly fitted or top-dose-only effect, or another doubt; inactive means no such curve, though single readings can be large; an effect the other way counts as inactive or inconclusive. On the % scale 0 is the no-effect control and ±100 the full control effect.

SMILES | Pf growth 48h | Sm TGR block | HCMV inh | FBPA Giardia inh | Pf growth 96h
CN1CCN(C(=O)C2=C[C@@H](c3csc4ccccc34)C[C@@H](OCc3ccc(CO)cc3)O2)CC1 | u | 0% | 11 | 0% | u
Cc1cc(/C=C(\C#N)C(=O)NCc2cccs2)c(C)n1-c1ccc([N+](=O)[O-])cc1 | 2.3µM* | -24% | -9 | 1% | u
CCOC(=O)/C(C#N)=N/Nc1ccccc1C#N | -3% | 2% | -12 | -14% | 20%
Oc1ccc(CNc2cccc(F)c2F)c2cccnc12 | 10µM* | 0.11µM* | x | x | u
CCOc1ccc(C(C)=O)cc1CN1C(=O)NC2(CCCCCC2)C1=O | 2.3µM* | 2% | -4 | 10% | 4.7µM*
Cc1ccc2nc(NC(=O)C3CCN(S(=O)(=O)c4cnc[nH]4)CC3)sc2c1 | 60% | 0% | u | -2% | 12µM*
CCOC(=O)C1(C)CCN1C(=O)c1ccc(SC(F)(F)F)cc1 (centres undefined) | x | x | -22 | x | x
O=C(Nc1ccc(C(=O)N2CCCCC2)cc1)[C@H]1O[C@@H](n2ccc(=O)[nH]c2=O)[C@H](O)[C@@H]1O | x | x | 2 | x | x
Cc1ccc(C(C(=O)NC2CCCCC2)N(Cc2ccccc2)C(=O)Cc2c[nH]c3ccccc23)o1 (centres undefined) | u | -9% | -7 | -4% | u
O=C(Nc1cc(S(=O)(=O)N2CCOCC2)ccc1N1CCCC1)c1cccnc1Cl | 1% | -11% | 1 | 2% | 16%
CCC(C)c1ccc2oc(-c3ccc(NC(=O)Cn4cnc5c(=O)n(C)c(=O)n(C)c54)cc3)nc2c1 (centres undefined) | 57% | 4% | -73* | 5% | u
O=C(CNC(=O)C1CC1)Nc1ccc(F)c(F)c1F | x | x | 44 | x | x
C[C@@H](NCc1cc(Br)cc2[nH]c(=O)c(=O)[nH]c12)P(=O)(O)O | x | x | x | -27% | x
Oc1ccccc1-[n+]1c(-c2ccccc2)cc(-c2ccccc2)cc1-c1ccccc1 | 1.5µM* | 0% | -84* | x | 1.5µM*
CC1CCN(c2cc(N(C)CCO)c([N+](=O)[O-])c3nonc23)CC1 | -19% | 45µM* | -40 | -8% | u
N#CC1=C2N=C(N)c3ccccc3N2C2=C(C(=O)CCC2)C1c1cccc(Cl)c1 (centres undefined) | u | -11% | -70* | -10% | u
CCOc1cc(/C=N/n2nnnc2N)ccc1OCc1c(C)no[n+]1[O-] | 13% | 12% | -20 | 8% | 32%
COC(=O)c1ccc(OC(=O)C2CSC3(C)CCC(=O)N23)cc1 (centres undefined) | u | -6% | -35 | x | 23%
COc1cc(CCCN2CCNC[C@@H]2c2ccccc2)cc(OC)c1OC | x | x | -72* | x | x
COc1ccc(/C=C2/CCC(CN3CCOCC3)C2=O)cc1 (centres undefined) | x | x | -98* | x | x
CCCCCCCNC(=O)C1(CC2CC(c3cccc(Br)c3)=NO2)CCN(C(=O)C2CCCC2)CC1 (centres undefined) | 5.2µM* | 8% | 17 | x | 9.3µM*
O=C(c1ccco1)N1CCN(c2nc3ccccc3n3nnnc23)CC1 | -25% | -24% | -28 | 6% | u
O=C(c1cccc([N+](=O)[O-])c1)N1c2nc(-c3ccco3)nn2C2(CCCCC2)[C@@H]2CCCC[C@@H]21 | x | u | -77* | x | x
Cc1ccc2nc(NC(=O)C3CCN(S(=O)(=O)c4cccs4)CC3)sc2c1 | u | 1% | -94* | -2% | 0%
CCCCc1nc2ccccc2c(=O)n1-c1ccc(Cl)cc1[N+](=O)[O-] | u | 15% | -62* | 1% | -3%
SMILES | Pf growth 48h | Sm TGR block | HCMV inh | FBPA Giardia inh | Pf growth 96h
COc1ccc2c(CC(=O)Nc3ncc(C)s3)coc2c1 | 49% | 3% | -77* | 1% | 113%
CC(C)(C)OC(=O)NC(Cc1ccccc1)C(=O)O (centres undefined) | 1% | -4% | -15 | -2% | 15%
COc1ccc(NC(=O)N2CCCC3(CCN(C(=O)c4ccncc4)CC3)C2)cc1 | x | x | x | -6% | x
N#CC(C#N)=Cc1cn(-c2ncc(C(F)(F)F)cc2Cl)c2ccccc12 | -25% | 7.1µM* | 2 | -7% | 2%
CCC(C)(C)NC(=O)c1ccc(Sc2nncn2C)c([N+](=O)[O-])c1 | -12% | -14% | 18 | 1% | -8%
CCOc1cc2c(cc1C=O)OC(C)C2 (centres undefined) | 16% | 9% | 0 | -3% | u
CCN1CCN(Cc2ccc(NC(=O)c3cc(NC(=O)c4cc(C)on4)cc(OC)c3)cc2C(F)(F)F)CC1 | u | 1% | -29 | -9% | 0.52µM*
Cc1ccc(Cn2nnc3c(=O)n(CC(=O)OCc4ccccc4)cnc32)cc1 | -12% | -20% | 38 | 4% | u
CCOC(=O)CSc1nc2sc3c(c2c(=O)n1-c1ccc(OCC)cc1)CCN(C)C3 | 13µM* | -13% | -30 | -2% | 0.74µM*
Cc1ccc2[nH]c(=O)c(C(c3nnnn3CC3CCCO3)N3CCCc4ccccc43)cc2c1 (centres undefined) | 13µM* | -18% | 15 | -29% | 20%
Cc1cccc(NC(=O)Cn2c(=O)n(CCCCCC(=O)NCc3ccccc3)c(=O)c3sccc32)c1 | x | -3% | -33 | x | x
CC1CN(c2ccc(C(F)(F)F)cc2[N+](=O)[O-])CCN1S(C)(=O)=O (centres undefined) | 13% | -9% | -23 | 3% | 17%
CCOC(=O)C1CCCN(C(=O)c2ccccc2NS(=O)(=O)c2ccc(F)cc2)C1 (centres undefined) | x | x | 15 | x | x
CC[C@]12c3[nH]c4ccc(Cl)cc4c3CCN1C(=O)[C@@H](CC(=O)NCc1cccc(C(F)(F)F)c1)C[C@@H]2C(=O)N1CCN(C(=O)c2ccco2)CC1 | x | x | -100* | x | x
CCOc1ccc(S(=O)(=O)N2CCN(C(=O)c3ccncc3)CC2)cc1 | -2% | 0% | 10 | x | 9%
CCN(CC)c1ccc(N=Cc2c(O)n(Cc3ccco3)c(=O)[nH]c2=O)cc1 | 12µM* | -27% | -9 | 0% | u
O=C(O)/C=C/C(=O)NCc1ccccc1 | 9% | 50µM* | 12 | 6% | 2%
COc1cc(NC(C)CCCN)c2ncccc2c1 (centres undefined) | 0.41µM* | -4% | u | -19% | 0.33µM*
Cc1ccc(-n2c(SCC(=O)O)nc3sc4c(c3c2=O)CCCC4)cc1 | 11% | -3%[57.1 µM] | 42 | 13% | 2.9µM*
O=C(CSc1ccsc1[N+](=O)[O-])Nc1cc(F)ccc1F | -29% | 35µM* | -3 | -12% | 31%
C=CCC[C@H](Cc1ccc(F)cc1)C(=O)OC[C@@H](Cc1c[nH]c2ccccc12)NC(=O)[C@@H](CC=C)CC(=O)N(CCO)Cc1ccccc1 | x | x | 39 | x | x
CCCCCCCNC(=O)C1(CC2CC(c3ccc(Cl)cc3)=NO2)CCN(C(=O)C2(C)CC2)CC1 (centres undefined) | u | -3% | x | 6% | u

Assay outcomes from PubChem.
